# Results from the supplement of paper PMC8728848.
# The sample as a whole holds a higher share of the strongest signals than the screen did.
# B1: PX9937I-bfa-538-26-538 (Bacteroides fragilis) (protein)
# chain: DKLDLSPIDYYGSGSYWKTEAQATAYIDGIHKHLRDAAWQHTITFGELRGGRFITGASSDGMGVSNGDIILQNFDETHTGVSKFGDLFGRITNLNLFIARVTDATYLSDEMKNFYLGEVYGLRAFYYFDLYRIYGGVPLRLTADVVEGVIDPNKLYMARSTPKEVMTQIKSDLNKSMEYFGNMNDFDPYKRGKKVYWSKAATECLMGEVYLWTSKVTTGDDVANPADLTIAKTHLESVLNNYNLKMLDDFSQVFNAKNKANDEIIFAIRFLEGEATNSNGTFTYNVGTGSTKNRYQANGEVFGDALDIQNTGNQTYEYNKAVYQNFDDADTRKEATFIASYNKDGKTGELSLYGTHVRKNIGYVNAQGARVYCGDYIFYRLPWVYLTLAEIANMEGDNAAVAKYINLVRKRAYGNAWDETLYAYPETADFTTNELAILHEKDKEFIQEGQRWWDLRRMTLTKGGTPLVFCKEGSLLGDAPILNKSTEAHKLLWPIEKTMLNKDPALEQTPGYK
# Key:
# Test in all cases: glycan array binding signal (z-score within array); higher = stronger binding
# Conditions in all cases: glycan notation: IUPAC condensed, linker removed
# [1] = biological target: Gal(b1-4)GlcNAc(b1-3)Gal(b1-4)GlcNAc(b1-3)Gal(b1-4)GlcNAc(b1-3)Gal(b1-4)GlcNAc(b1-2)Man(a1-3)[Gal(b1-4)GlcNAc(b1-3)Gal(b1-4)GlcNAc(b1-3)Gal(b1-4)GlcNAc(b1-3)Gal(b1-4)GlcNAc(b1-2)Man(a1-6)]Man(b1-4)GlcNAc(b1-4)GlcNAc
# Summary of the method: (§1)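 The Consortium for Functional Glycomics database supplied 3228 glycan arrays, of which those lacking an available protein sequence were dropped. The binding signal, a within-array Z-score, was averaged across arrays of the same protein sequence and across linkers. Negative scores can be read as non-binding.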
# [2] = biological target: Gal(b1-4)GlcNAc(b1-3)Gal(b1-4)GlcNAc(b1-3)Gal(b1-4)GlcNAc(b1-3)Gal(b1-4)GlcNAc(b1-3)Gal(b1-4)GlcNAc(b1-2)Man(a1-3)[Gal(b1-4)GlcNAc(b1-3)Gal(b1-4)GlcNAc(b1-3)Gal(b1-4)GlcNAc(b1-3)Gal(b1-4)GlcNAc(b1-3)Gal(b1-4)GlcNAc(b1-2)Man(a1-6)]Man(b1-4)GlcNAc(b1-4)GlcNAc
# Summary of the method: as §1
# [3] = biological target: Gal(b1-4)GlcNAc(b1-3)Gal(b1-4)GlcNAc(b1-6)[Gal(b1-3)]GalNAc
# Summary of the method: as §1
# [4] = biological target: Gal(b1-4)GlcNAc(b1-6)[Gal(b1-3)]GalNAc
# Summary of the method: as §1
# Gal3S4S(b1-4)GlcNAc = biological target: Gal3S4S(b1-4)GlcNAc
# Summary of the method: as §1
# Gal6P(b1-4)GlcNAc = biological target: Gal6P(b1-4)GlcNAc
# Summary of the method: as §1
# GalNAc4S6S(b1-4)GlcNAc = biological target: GalNAc4S6S(b1-4)GlcNAc
# Summary of the method: as §1
# [5] = biological target: GlcNAc(b1-2)[GlcNAc(b1-4)]Man(a1-3)[GlcNAc(b1-4)][GlcNAc(b1-2)[GlcNAc(b1-6)]Man(a1-6)]Man(b1-4)GlcNAc(b1-4)[Fuc(a1-6)]GlcNAc
# Summary of the method: as §1
# [6] = biological target: GlcNAc(b1-3)Gal(b1-4)GlcNAc(b1-3)Gal(b1-4)GlcNAc(b1-3)Gal(b1-4)GlcNAc(b1-3)Gal(b1-4)GlcNAc(b1-2)[GlcNAc(b1-3)Gal(b1-4)GlcNAc(b1-3)Gal(b1-4)GlcNAc(b1-3)Gal(b1-4)GlcNAc(b1-3)Gal(b1-4)GlcNAc(b1-6)]Man(a1-6)[GlcNAc(b1-3)Gal(b1-4)GlcNAc(b1-3)Gal(b1-4)GlcNAc(b1-3)Gal(b1-4)GlcNAc(b1-3)Gal(b1-4)GlcNAc(b1-2)Man(a1-3)]Man(b1-4)GlcNAc(b1-4)[Fuc(a1-6)]GlcNAc
# Summary of the method: as §1
# [7] = biological target: GlcNAc(b1-3)Gal(b1-4)GlcNAc(b1-6)[GlcNAc(b1-3)]Gal(b1-4)GlcNAc
# Summary of the method: as §1
# [8] = biological target: GlcNAc(b1-4)Gal(b1-4)GlcNAc
# Summary of the method: as §1
# [9] = biological target: GlcNAc(b1-4)GlcNAc(b1-4)GlcNAc(b1-4)GlcNAc(b1-4)GlcNAc
# Summary of the method: as §1
# [10] = biological target: GlcNAc(b1-4)GlcNAc(b1-4)GlcNAc(b1-4)GlcNAc(b1-4)GlcNAc(b1-4)GlcNAc
# Summary of the method: as §1
# GlcNAc(b1-6)GalNAc = biological target: GlcNAc(b1-6)GalNAc
# Summary of the method: as §1
# [11] = biological target: Man(a1-2)Man(a1-2)Man(a1-3)Man
# Summary of the method: as §1
# Man(a1-3)[Man(a1-6)]Man = biological target: Man(a1-3)[Man(a1-6)]Man
# Summary of the method: as §1
# [12] = biological target: Neu5Ac(a2-3)Gal(b1-3)GalNAc(b1-3)Gal(a1-4)Gal(b1-4)Glc
# Summary of the method: as §1
# [13] = biological target: Neu5Ac(a2-3)Gal(b1-3)[Fuc(a1-4)]GlcNAc(b1-3)Gal(b1-3)[Fuc(a1-4)]GlcNAc
# Summary of the method: as §1
# Neu5Ac(a2-6)Gal(b1-4)Glc = biological target: Neu5Ac(a2-6)Gal(b1-4)Glc
# Summary of the method: as §1
# [14] = biological target: Neu5Ac(a2-6)Gal(b1-4)GlcNAc
# Summary of the method: as §1
# [15] = biological target: Neu5Ac(a2-6)Gal(b1-4)GlcNAc(b1-2)Man(a1-3)Man(b1-4)GlcNAc(b1-4)GlcNAc
# Summary of the method: as §1
# [16] = biological target: Neu5Ac(a2-6)Gal(b1-4)GlcNAc(b1-2)Man(a1-3)[GlcNAc(b1-2)Man(a1-6)]Man(b1-4)GlcNAc(b1-4)GlcNAc
# Summary of the method: as §1
# [17] = biological target: Neu5Ac(a2-6)Gal(b1-4)GlcNAc(b1-3)Gal(b1-4)GlcNAc(b1-3)[Neu5Ac(a2-6)Gal(b1-4)GlcNAc(b1-3)Gal(b1-4)GlcNAc(b1-6)]GalNAc
# Summary of the method: as §1
# Neu5Ac(b2-6)GalNAc = biological target: Neu5Ac(b2-6)GalNAc
# Summary of the method: as §1
# [18] = biological target: Neu5Gc(a2-6)Gal(b1-4)GlcNAc
# Summary of the method: as §1
binder,measurement,setting,value
B1,glycan array binding signal (z-score),[1],1.43
same,glycan array binding signal (z-score),[2],1.74
same,glycan array binding signal (z-score),[3],3.46
same,glycan array binding signal (z-score),[4],-0.735
same,glycan array binding signal (z-score),Gal3S4S(b1-4)GlcNAc,0.428
same,glycan array binding signal (z-score),Gal6P(b1-4)GlcNAc,-0.37
same,glycan array binding signal (z-score),GalNAc4S6S(b1-4)GlcNAc,-0.708
same,glycan array binding signal (z-score),[5],-0.615
same,glycan array binding signal (z-score),[6],0.041
same,glycan array binding signal (z-score),[7],-0.068
same,glycan array binding signal (z-score),[8],1.65
same,glycan array binding signal (z-score),[9],1.25
same,glycan array binding signal (z-score),[10],-0.198
same,glycan array binding signal (z-score),GlcNAc(b1-6)GalNAc,0.252
same,glycan array binding signal (z-score),[11],0.241
same,glycan array binding signal (z-score),Man(a1-3)[Man(a1-6)]Man,0.95
same,glycan array binding signal (z-score),[12],-1
same,glycan array binding signal (z-score),[13],-1.26
same,glycan array binding signal (z-score),Neu5Ac(a2-6)Gal(b1-4)Glc,-0.274
same,glycan array binding signal (z-score),[14],-0.419
same,glycan array binding signal (z-score),[15],3.63
same,glycan array binding signal (z-score),[16],-0.591
same,glycan array binding signal (z-score),[17],-0.643
same,glycan array binding signal (z-score),Neu5Ac(b2-6)GalNAc,-0.386
same,glycan array binding signal (z-score),[18],-0.339
